Molecules are shown by their SMILES. Hit rate of the full screen: of about 16,000 compounds, about 5,100 (32%) were called active. Another 25% or so got no clear call; they are omitted. The list shows a part of the results. Values without a mark were called inactive. Calls follow the shape of the dose curve; as a rule, active = well fitted curve in the direction sought with a large enough effect; inconclusive = small, poorly fitted or top-dose-only effect, or effect the other way; inactive = no such curve, though single readings can be large or run the other way.

This is an account of results in PubChem BioAssay AID1851 (National Center for Advancing Translational Sciences (NCATS), 2009).
% is scaled to controls: 0 for no effect and ±100 for the full control effect.

In the assay the target is Cytochrome P450 3A4 (Homo sapiens) (UniProt P08684). The experiment in a line: Cytochrome panel assay with activity outcomes. The following applies: recombinant CYP, pro-luciferin dealkylation, luminescence, p450-cyp3a4; series mostly up to 57.1 µM.
Cytochrome P450 3A4 (Homo sapiens), sequence (P08684 whole entry, looked up): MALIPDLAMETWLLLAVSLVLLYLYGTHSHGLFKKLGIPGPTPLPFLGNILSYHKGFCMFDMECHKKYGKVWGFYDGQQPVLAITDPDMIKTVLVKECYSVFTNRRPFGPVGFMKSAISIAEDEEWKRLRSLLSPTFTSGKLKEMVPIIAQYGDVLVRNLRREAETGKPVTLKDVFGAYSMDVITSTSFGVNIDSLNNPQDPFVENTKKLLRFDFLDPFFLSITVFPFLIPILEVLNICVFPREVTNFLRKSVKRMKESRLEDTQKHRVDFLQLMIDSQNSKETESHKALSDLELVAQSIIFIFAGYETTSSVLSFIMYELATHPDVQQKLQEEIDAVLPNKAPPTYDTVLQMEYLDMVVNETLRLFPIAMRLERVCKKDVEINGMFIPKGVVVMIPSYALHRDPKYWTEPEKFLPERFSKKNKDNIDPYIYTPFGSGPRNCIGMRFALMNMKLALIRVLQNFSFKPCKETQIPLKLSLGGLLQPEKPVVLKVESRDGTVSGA
For `Cc1cn(CC[C@H](N)C(=O)O)c(=O)[nH]c1=O`, the activity, negative = inhibition is -9% [at 11.4 µM].
As to `CO[C@H]1COC(=O)C/C=C\[C@@H](C)COC(=O)[C@@H](C)NC(=O)C/C=C\[C@@H]1C`, the activity, negative = inhibition is 14.4% [at 11.4 µM].
What is called AC50 is the concentration giving half of the maximal activity seen. For `Cc1ccc(C)c(-c2nn(-c3cc(N4CCN(CCO)CC4)ccc3[N+](=O)[O-])c(=O)c3ccccc23)c1`, the AC50 is 12.6 µM (active).
Regarding `COc1ccc(C2/C(=C(/O)c3ccccc3)C(=O)C(=O)N2c2ccccn2)c(OC)c1` (configuration not stated), the activity, negative = inhibition is 1.16% [at 2.29 µM].
Take `CO[C@H]1COC(=O)[C@H](C)NC(=O)C/C=C\[C@@H](C)[C@@H](NS(=O)(=O)c2ccc(C)cc2)COC(=O)[C@H](OCc2ccccc2)/C=C\[C@@H]1C`: the AC50 is 3.16 µM (active).
For the molecule `c1cncc(-c2cc(-n3ccnc3)ncn2)c1`, the AC50 is 1.58 µM (active).
Regarding `COc1nccc(-c2c(-c3ccc(F)cc3)ncn2C2CCC(O)CC2)n1` (configuration not stated), the AC50 result is “inactive”.
For the molecule `Cc1ccc(C(=O)c2ccc(CC(=O)O)n2C)cc1`, the AC50 entry was “inactive”.
On the same count and under the same terms, the same measure for `Cc1o[nH]c(=O)c1CC[C@H](N)C(=O)O`: “inactive”; for `CC(C)(C)NC(=O)Cn1cnc([N+](=O)[O-])n1`: “inactive”.
Regarding `COc1ccccc1NC(=O)c1nc[nH]c1C(=O)Nc1ccccc1OC`, the AC50 result is “inactive”.
Turning to `Cc1cccc(CNc2ncncc2-c2ccccc2Cl)c1`, the half-maximal activity concentration (AC50) is 0.2 µM (active).
Turning to `O=C(O)c1ccc2c3c1cccc3c(=O)n1c3ccccc3nc21`, the AC50 entry was “inactive”.
In the case of `COc1cccc(N2CCN(C(=S)Nc3cccc(C)c3)CC2)c1`, the AC50 is 3.55 µM (active).
For the molecule `CC(C)CNS(=O)(=O)c1cc(C(=O)N2CC(C)OC(C)C2)c(Cl)cc1Cl` (configuration not stated), the AC50 was 3.16 µM (active).
Turning to `Cc1c(Nc2ncccc2C(=O)O)cccc1C(F)(F)F`, the AC50 entry is “inactive”.
For `Clc1cc2c(c(CSC3=NCN(CC4CC4)CN3)c1)OCOC2`, the activity, negative = inhibition was -21.4% [at 11.4 µM].
Regarding `CCC(=O)OCN1C(=O)C=CC1=O`, the activity, negative = inhibition was 2.64% [at 11.4 µM].
On to `CN(Cc1ccco1)c1nc(-c2cccc(C#N)c2)nc2ccccc12`, for which the AC50 was 12.6 µM (active).
Regarding `CCCCC1(C)NC(=O)c2c(C)sc(C(=O)OCC)c2N1` (configuration not stated), the AC50 was 17.8 µM (active).
`N#C/C(=C/N1CCOCC1)c1ccccc1`: the AC50 result was “inactive”.
In the case of `O=C(Nc1cccc(F)c1)N1CCCC2(CCN(C(=O)c3cnccn3)CC2)C1`, the AC50 is 12.6 µM (active).
For `Cc1cccc(NC(=O)CC2Nc3cccc4cccc(c34)NC2=O)c1` (configuration not stated), the AC50 is 2.51 µM (active).
In the case of `CCn1c(SCC(=O)Nc2sc3c(c2C#N)CCC(C(C)(C)C)C3)nnc1-c1ccco1` (configuration not stated), the AC50 entry is “inactive”.
Regarding `O=C(c1ccc([N+](=O)[O-])cc1)n1nc(-c2ccccc2)nc1NCc1ccccc1`, the activity, negative = inhibition was 13.6% [at 2.29 µM].
With `O=C(Cc1ccccc1)NC(NCCc1ccccc1)C(Cl)(Cl)Cl` (configuration not stated), the AC50 was 14.1 µM (active).
For `CCn1c2ccccc2c2cc(NC(=O)C(C)Oc3ccc(OC)cc3)ccc21` (configuration not stated), the AC50 was 6.31 µM (active).
As for `COc1ccccc1CNc1cc(-c2cccnc2)ncn1`, the AC50 is 0.631 µM (active).
Regarding `Clc1ccc(CSc2nnc(-c3cccnc3)o2)cc1`, the AC50 is 3.16 µM (active).
Take `COc1ccc(CCNC(=O)CC(NS(=O)(=O)c2ccc(NC(C)=O)cc2)C(C)C)cc1OC` (configuration not stated): the AC50 was 15.8 µM (active).
Take `COc1ccccc1CN1CCC2(CC1)CCN(S(C)(=O)=O)CC2`: the AC50 result was “inactive”.
Consider `O=C(CNC(=O)c1ccc([N+](=O)[O-])cc1)c1ccccc1`, for which the AC50 entry is “inactive”.
